Measured values as given in PubChem BioAssay.
Activity calls are given as the source filed them.

Experiment: optical density change of DRC41 E. coli – strain DRC41, OD650, 24 h, E. coli filamentation project, primary screen (AID 1093);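 also: MC1000 strain lacking acrAB efflux and sulA so SOS filamentation is blocked; test concentration not given here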
Details: E. coli DRC41 growth, higher = more signal, called active from +8 up or from −8 down

For `C[C@]1(C(=O)NCCN2CCOCC2)c2ccccc2C(=O)N(Cc2ccc(OC(F)(F)F)cc2)[C@H]1c1ccc(CO)cc1`, which z-score is on record?
Its z-score is 0.365 (inactive).

For `[N-]=[N+]=Nc1ccccc1[C@@H]1OC(c2ccc(OCCCO)cc2)=N[C@]1(CCS(=O)(=O)c1ccccc1)C(=O)NCCN1CCOCC1`, which z-score is on record?
The z-score was 0.0992 (inactive).

With `CC(C)CN1C(=O)[C@@]2(Cc3ccccc31)c1ccccc1C(=O)N(Cc1ccccc1C(F)(F)F)[C@H]2c1ccc(CO)cc1` as the compound, how does the z-score read?
The z-score was -0.861 (inactive).

For `C=CC[C@]1(C(=O)N(C)C)N=C(c2ccc(OCCCO)cc2)O[C@H]1c1ccccc1N=[N+]=[N-]`, which z-score is on record?
Its z-score is 0.394 (inactive).

Which z-score does the source give for `COc1cc2c(cc1OC)CN(C(=O)[C@H]1[C@@H]3C(=O)O[C@@H](c4ccccc4)[C@@H](c4ccccc4)N3[C@@H](c3ccc(OCCO)cc3)[C@]13C(=O)Nc1ccc(C#CC4(O)CCCCCC4)cc13)CC2` here?
Its z-score is 2.32 (inactive).

With `COCCCNC(=O)[C@@H]1c2ccccc2C(=O)N(Cc2ccccc2C(F)(F)F)[C@H]1c1ccc(CO)cc1` as the compound, how does the z-score read?
Its z-score is 0.598 (inactive).

For `C=CC[C@]12N=C(c3ccc(OCCCO)cc3)O[C@H]1c1ccccc1N(C)C2=O`, which z-score is on record?
Its z-score is -0.479 (inactive).

For `CCCC[C@@H]1C[C@H]1[C@@H](NC(=O)c1cccnc1)c1ccc(-c2ccccc2)cc1`, which z-score is on record?
The z-score was -0.919 (inactive).

For `C[C@@H]1ON(c2ccc(C(=O)OC(C)(C)C)cc2)[C@H](c2ccc(Br)cc2)[C@H]1C(=O)N1C(=O)OC[C@H]1Cc1ccccc1`, which z-score is on record?
The z-score was 0.425 (inactive).

Which z-score does the source give for `CC(C)CCC[C@@H](C)[C@H]1CC[C@@]2(C)C3=C(CC[C@]12C)[C@@]1(C)CC[C@H](OC(=O)c2ccc(Br)cc2)C(C)(C)C1CC3` (stereo partly specified) here?
Its z-score is 2.77 (inactive).

Which z-score does the source give for `COc1cc2c(cc1O)C(C)N(Cc1cc3c(cc1Br)OCO3)CC2` (stereo unspecified) here?
Its z-score is -0.471 (inactive).

For `COc1c(C)cc(-c2cc3c(c(Cc4ccccc4)n2)[Si](C(C)C)(C(C)C)OC3)cc1C`, which z-score is on record?
The z-score was -0.733 (inactive).

With `CN(C)CCCN1C(=O)[C@@]2(c3ccc([N+](=O)[O-])cc3)CC(=O)N(CC34CC5CC(CC(C5)C3)C4)[C@@H]2c2ccc(CO)cc21` as the compound, how does the z-score read?
The z-score was 0.304 (inactive).

Which z-score does the source give for `CO[C@H]1O[C@H](CO)[C@@H](OC(=O)Nc2ccc(C(F)(F)F)cc2)[C@H](OC(=O)Nc2ccc3c(c2)OCO3)[C@H]1OC(=O)Nc1ccc2c(c1)OCO2` here?
The z-score was -0.298 (inactive).

With `NC(=O)NCC#Cc1ccc2c(c1)[C@]1(C(=O)N2)[C@H](C(=O)Nc2nc3ccccc3s2)[C@H]2C(=O)O[C@H](c3ccccc3)[C@H](c3ccccc3)N2[C@@H]1c1ccc(O)cc1` as the compound, how does the z-score read?
The z-score was 2.01 (inactive).

With `COCCOC(=O)N1C(=O)[C@@]2(c3cc(C#CC4(O)CCCCCC4)ccc31)[C@H](C(=O)N1CCCCCCC1)[C@H]1C(=O)O[C@H](c3ccccc3)[C@H](c3ccccc3)N1[C@@H]2c1ccc(OCCO)cc1` as the compound, how does the z-score read?
The z-score was 1.82 (inactive).

For `COC(=O)[C@@]1(Cc2ccccc2)[C@H]2c3cc(C(=O)N4CCCC4)[nH]c3C[C@H]2CN1C(=O)c1ccccc1`, which z-score is on record?
Its z-score is -0.156 (inactive).

For `CCOC(=O)[C@H]1C/C=C/C[C@H](C(=O)OCC)C(=O)O[C@H]2[C@@H](OC)O[C@H](CO)[C@@H](OC(=O)CCc3ccccc3)[C@@H]2OC1=O`, which z-score is on record?
The z-score was -0.677 (inactive).

Which z-score does the source give for `Cc1ccc(F)cc1S(=O)(=O)N[C@@H]1CCN(Cc2ccc(OC(C)C)cc2)C1` here?
Its z-score is -19.6 (active).

Which z-score does the source give for `COCCOC(=O)N1C(=O)[C@@]2(c3cc(C#CC4=CCCCC4)ccc31)[C@H](C(=O)N1CCN(c3ncccn3)CC1)[C@H]1C(=O)O[C@H](c3ccccc3)[C@H](c3ccccc3)N1[C@@H]2c1ccc(O)cc1` here?
Its z-score is -0.56 (inactive).

Which z-score does the source give for `COC(=O)C1(Cc2ccccc2)C=C2C(=C(C(C)C)C(=O)C2C)CN1` (stereo unspecified) here?
The z-score was -1.53 (inactive).

With `O=C1O[C@H](c2ccccc2)[C@H](c2ccccc2)N2[C@H]1[C@@H](C(=O)O)[C@]1(C(=O)Nc3ccccc31)[C@H]2c1ccc(O)cc1` as the compound, how does the z-score read?
Its z-score is -0.423 (inactive).

For `COc1ccc(NC(=O)O[C@H]2[C@H](OC(=O)Nc3ccc4c(c3)OCO4)[C@@H](OC(=O)Nc3ccc4c(c3)OCO4)[C@@H](OC)O[C@@H]2CO)cc1`, which z-score is on record?
Its z-score is 1.93 (inactive).

Which z-score does the source give for `COc1c(C)cc(-c2cc3c(c(-c4ccccc4)n2)[Si](C(C)C)(C(C)C)OC3)cc1C` here?
Its z-score is 0.346 (inactive).

For `C[C@@H](OCc1ccccc1)C1NC(=O)[C@@]23C(=O)N[C@@H](Cc4ccccc4)C2[C@H](C)[C@@]2(C)O[C@H]2C3/C=C/C/C=C\CNC(=O)CNC1=O` (stereo partly specified), which z-score is on record?
Its z-score is -0.557 (inactive).

With `COc1ccc([Si](C)(C)[C@@H]2[C@@H](CC(=O)N3CCC[C@H]3CO)O[C@]3(C(=O)N(Cc4ccc(N5C(=O)c6cccc7cccc5c67)cc4)c4ccccc43)[C@H]2C)cc1` as the compound, how does the z-score read?
Its z-score is 1.84 (inactive).

Which z-score does the source give for `CC1CC/C=C\[C@H]2OC34C=CCN(c5ccc6ccccc6c5)C(=O)[C@H]3N(C(CO)C(C)C)C(=O)[C@@H]4C2C(=O)O1` (stereo partly specified) here?
Its z-score is -0.578 (inactive).

Which z-score does the source give for `COCCOC(=O)N1C(=O)[C@@]2(c3cc(C#CCC(C(=O)OC)C(=O)OC)ccc31)[C@H](c1ccc(OCCO)cc1)N1[C@H](c3ccccc3)[C@H](c3ccccc3)OC(=O)[C@H]1[C@@H]2C(=O)N1CCN(c2ncccn2)CC1` here?
The z-score was 1.75 (inactive).

With `CCOC(=O)[C@H]1C/C=C/C[C@H](C(=O)OCC)C(=O)O[C@H]2[C@@H](OC)O[C@H](CO)[C@@H](OC(=O)Nc3ccc(OC)cc3)[C@@H]2OC1=O` as the compound, how does the z-score read?
Its z-score is 1.3 (inactive).

With `O=C1O[C@@H](c2ccccc2)[C@@H](c2ccccc2)N2[C@@H](c3ccc(O)cc3)[C@]3(C(=O)Nc4ccc(C#CC5=CCCCC5)cc43)[C@@H](C(=O)N3CCN(c4ncccn4)CC3)[C@H]12` as the compound, how does the z-score read?
Its z-score is 1.62 (inactive).

For `CCCCN1CC=CC23O[C@@H]4/C=C\CCC(C)OC(=O)C4[C@H]2C(=O)N(CCCCCCO)[C@@H]3C1=O` (stereo partly specified), which z-score is on record?
Its z-score is 0.272 (inactive).

With `CCOC(=O)C[C@H]1[C@H](OC(=O)c2ccc(-c3ccccc3)cc2)[C@@H](NC(=O)c2ccc3ccccc3n2)c2cc(OCCCO)ccc2N1C(=O)c1ccccc1` as the compound, how does the z-score read?
Its z-score is -0.81 (inactive).

With `COc1ccc(NN2C(C(O)c3ccccn3)C=CC3C(=O)N(C4CCCCC4)C(=O)C32)cc1` (stereo unspecified) as the compound, how does the z-score read?
Its z-score is 0.265 (inactive).

Which z-score does the source give for `COc1cc(OC)c(C(O)C2C=CC3C(=O)N(c4ccccc4)C(=O)C3N2Nc2ccc(C#N)cc2)cc1Br` (stereo unspecified) here?
Its z-score is -0.409 (inactive).

For `COc1ccc([Si](C)(C)[C@H]2[C@H](CCn3cc([C@H](O)c4ccccc4)nn3)O[C@@]3(C(=O)N(Cc4ccc(N5CCOC5=O)cc4)c4ccccc43)[C@@H]2C)cc1`, which z-score is on record?
Its z-score is 0.28 (inactive).

Which z-score does the source give for `CCCCC(CC)C(O)C1C=CC2C(=O)N(c3ccccc3)C(=O)C2N1Nc1ccc([N+](=O)[O-])cc1` (stereo unspecified) here?
The z-score was -0.191 (inactive).
